Laboratory results from PubChem BioAssay (Tox21).
Where “and” joins values, the source holds several entries; their conditions need not be identical. Equal values may be shown once. Results filed as inconclusive are left out. A call without a number means that no potency is given here. Where a structure was tested more than once in an assay, its records may differ in their call. Calls of active or inactive are those of the source. Unless noted, the call rests on the fitted dose curve; in most records, active means well fitted curve in the direction sought with a large enough effect in the repeat runs; inconclusive means weak or mixed curves; inactive means no such curve, though single readings can be large; an effect the other way counts as inactive or inconclusive.

How the values were obtained:
[1] = qHTS assay to identify small molecule antagonists of the estrogen related receptor (ERR) signaling pathway from Tox21 library - cell viability counter screen (AID 1224834); further: nearly all actives have a fitted effect of over 30% in size; further: potency means the concentration at half of the fitted maximal effect
Outline: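 ERR reporter cells were plated 6 h before compound addition, then exposed to test compounds in DMSO for 17.5 h at 37 C. Viability was read as CellTiter-Fluor fluorescence after a 30-minute incubation at 37 C.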

[2] = biological target: Luciferin 4-monooxygenase (Photinus pyralis) (UniProt P08659); experiment: qHTS assay to identify small molecule inhibitors of firefly luciferase (AID 1224835); further: nearly all actives have a fitted effect of over 25% in size; further: potency means the concentration at half of the fitted maximal effect
Outline: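 Biochemical qHTS: compounds run as interplate titrations against purified firefly enzyme, with D-luciferin and ATP each at its KM concentration. Light output recorded by CCD imaging.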

[3] = qHTS assay to identify small molecule agonists of the constitutive androstane receptor (CAR) signaling pathway - cell viability counter screen (AID 1224836); further: nearly all actives have a fitted effect of over 45% in size; further: potency means the concentration at half of the fitted maximal effect
Outline: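 HepG2 cells stably carrying hCAR and a CYP2B6-2.2kb reporter; 15-concentration compounds plus PK11195 (final 0.75 uM), 23 hr at 37 C/5% CO2. Viability read by CellTiter-Fluor fluorescence.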

[4] = qHTS assay to identify small molecule antagonists of the constitutive androstane receptor (CAR) signaling pathway - cell viability counter screen (AID 1224837); further: nearly all actives have a fitted effect of over 45% in size; further: potency means the concentration at half of the fitted maximal effect
Outline: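 HepG2 cells stably expressing hCAR and a CYP2B6-2.2kb reporter were plated and pre-incubated 4 hr at 37 C/5% CO2, then given compounds at 15 concentrations plus 50 nM CITCO (final). After 23 hr, viability was read by CellTiter-Fluor fluorescence.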

[5] = biological target: Nuclear receptor subfamily 1 group I member 3 (Homo sapiens) (UniProt Q14994); experiment: qHTS assay to identify small molecule antagonists of the constitutive androstane receptor (CAR) signaling pathway (AID 1224838); further: nearly all actives have a fitted effect of over 40% in size
Outline: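 HepG2 cells stably co-transfected with hCAR and a CYP2B6-2.2kb luciferase reporter were seeded 4 h before compound addition at 15 concentrations. Cells were stimulated with 50 nM CITCO (final) for 24 h at 37 C; luciferase luminescence was then read.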

[6] = biological target: Nuclear receptor subfamily 1 group I member 3 (Homo sapiens) (UniProt Q14994); experiment: qHTS assay to identify small molecule agonists of the constitutive androstane receptor (CAR) signaling pathway (AID 1224839); further: nearly all actives have a fitted effect of over 15% in size; further: potency means the concentration at half of the fitted maximal effect;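 on activation: HepG2 cells stably carrying human CAR and a CYP2B6 luciferase reporter; series mostly up to about 92 µM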
Outline: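 HepG2 cells stably co-transfected with hCAR and a CYP2B6-2.2kb luciferase reporter; compounds at 15 concentrations with 0.75 uM PK11195 present. After 24 hr at 37 C, luciferase read by ONE-Glo luminescence.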

[7] = qHTS assay to identify small molecule antagonists of the estrogen related receptor signaling pathway with the pleiotropic PPARgamma coactivator (PGC) from Tox21 10K library - cell viability counter screen (AID 1224840; active means well fitted cell-killing curve with a large enough effect in the repeat runs, not every such curve was filed as active; further: nearly all actives have a fitted effect of over 40% in size; further: potency means the concentration at half of the fitted maximal effect)
Outline: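 PGC/ERR cells were seeded at 2,000 cells/well and left 6 hours at 37 C/5% CO2 before pin-tool addition of compounds in DMSO. After 17.5 hours at 37 C, CellTiter-Fluor was added and fluorescence read 30 minutes later.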

[8] = qHTS assay to identify small molecule antagonists of the estrogen related receptor signaling pathway with the pleiotropic PPARgamma coactivator (PGC) from Tox21 10K library (AID 1224841; call rule not given here; further: actives are mostly falling curves and most rising ones were filed inactive; nearly all actives have a fitted effect of over 50% in size; further: potency means the concentration at half of the fitted maximal effect)
Outline: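 PGC/ERR reporter cells were seeded at 2,000 cells/well and held 6 hours at 37 C/5% CO2 before pin-tool addition of compounds in DMSO. After 18 hours at 37 C, One-Glo was added and luminescence read after 30 minutes at room temperature.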

[9] = qHTS assay to identify small molecule agonists of the estrogen related receptor signaling pathway with the pleiotropic PPARgamma coactivator (PGC) from Tox21 10K library (AID 1224842); further: nearly all actives have a fitted effect of over 15% in size
Outline: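 PGC/ERR reporter cell line, 2,000 cells per well, incubated 6 h at 37 C before 23 nL compound in DMSO was added. After 18 h at 37 C, One-Glo luminescence read following 30 min at room temperature.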

[10] = biological target: Thyrotropin receptor (Homo sapiens) (UniProt P16473); experiment: qHTS assay to identify small molecule agonists of the thyroid stimulating hormone receptor (TSHR) signaling pathway (AID 1224843; calls by dose curve; further: nearly all actives have a fitted effect of over 45% in size)
Outline: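 TSHR-HEK293 cells in agonist mode, 30 min room-temperature step, then cAMP measured by competitive HTRF (cAMP-d2 with anti-cAMP cryptate) after 1 h at room temperature. Tested at 15 concentrations in triplicate.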

[11] = qHTS assay to identify small molecule agonists of the hypoxia (HIF-1) signaling pathway - cell viability counter screen (AID 1224844; calls by dose curve; further: nearly all actives have a fitted effect of over 50% in size)
Outline: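 HRE-bla ME-180 cells in medium with 0.5% dialyzed FBS were preincubated 5 hrs at 37C, exposed to compounds for 17 hrs, then viability was read as CellTiter-Glo luminescence after 30 min at room temperature, in the reporter wells.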

[12] = qHTS assay to identify small molecule agonists of H2AX (AID 1224845; active means well fitted activation curve with a large enough effect in the signal ratio in the repeat runs, not every such curve was filed as active; the % refers to the signal ratio)
Outline: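 Wild-type CHO-K1 cells, plated overnight, exposed 3hr at 37C to 15 concentrations (0.76% DMSO final). Lysed, then HTRF anti-pH2AX (S139) cryptate and anti-H2AX-d2 antibodies, 24 hr room temperature; 665/620 nm emission read.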

[13] = qHTS assay to identify small molecule agonists of the hypoxia (HIF-1) signaling pathway (AID 1224846; active means well fitted activation curve with a large enough effect in the signal ratio in the repeat runs, not every such curve was filed as active; the % refers to the signal ratio)
Outline: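 HRE-bla ME-180 cells (beta-lactamase reporter under hypoxia response element) were plated at 2,000 cells/well in medium with 0.5% dialyzed FBS, rested 5 hrs, then given compounds in DMSO for 17 hrs at 37C, 5% CO2. Reporter induction was read with CCF4-AM FRET substrate.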

[14] = qHTS assay to identify small molecule agonists of H2AX - cell viability counter screen (AID 1224847; calls by dose curve; further: top concentration of the series differs between compounds; nearly all actives have a fitted effect of over 30% in size)
Outline: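 CHO-K1 cells plated overnight at 37C, then exposed 3 h at 37C to compounds at 15 concentrations (0.76% DMSO final). Viability by CellTiter-Glo luminescence after 30 min at room temperature.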

[15] = qHTS assay to identify small molecule antagonists of the estrogen related receptor (ERR) signaling pathway from Tox21 library (AID 1224848); further: nearly all actives have a fitted effect of over 50% in size
Outline: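 ERR reporter cell line (from NTP) seeded 2,000 cells/well, rested 6 h at 37 C/5% CO2, then pin-dosed with compounds in DMSO. After 18 h at 37 C, ONE-Glo added; luminescence read after 30 min at room temperature.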

[16] = qHTS assay to identify small molecule agonists of the estrogen related receptor (ERR) signaling pathway from Tox21 library (AID 1224849; calls by dose curve; further: nearly all actives have a fitted effect of over 15% in size)
Outline: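 ERR reporter cell line (NTP) seeded, rested 6 h at 37 C/5% CO2, then pinned with Tox21 compounds in DMSO. After 18 h at 37 C, ONE-Glo luciferase luminescence was read following 30 min at room temperature.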

[17] = qHTS RealTime-Glo MT Cell Viability Assay in HepG2 cells - 24 hour (AID 1224867); further: nearly all actives have a fitted effect of over 50% in size
Outline: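 Compound treatment began 5 h after plating HepG2 cells (600/well) with NanoLuc luciferase and prosubstrate. Plates stayed at 37 C for 40 h; luminescence was captured at six time points, 0 h through 40 h.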

[18] = qHTS RealTime-Glo MT Cell Viability Assay in HEK293 cells - 32 hour (AID 1224868); further: nearly all actives have a fitted effect of over 50% in size; further: potency means the concentration at half of the fitted maximal effect
Outline: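 Quantitative high-throughput screen of the Tox21 10K library in HEK293: cells and RealTime-Glo reagents plated together, compound added at 5 h, luminescence monitored through 40 h at 37 C.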

[19] = A CellTox Green Cytotoxicity Assay to monitor cytotoxicity in HEK293 cells - 0 hour (AID 1224869); further: nearly all actives have a fitted effect of over 50% in size
Outline: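 HEK293 cells premixed with CellTox Green dye were seeded at 600 cells/well and left 5 h at 37 C/5% CO2 before pin transfer of 23 nL compound in DMSO. Fluorescence from dye bound to dead-cell DNA was read during 40 h treatment.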

[20] = qHTS assay to identify small molecule agonists of the estrogen related receptor signaling pathway with the pleiotropic PPARgamma coactivator (PGC) (AID 1224823)
Outline: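 Steps: plate PGC/ERR cells at 2,000 cells/well; incubate 6 h, 37 C/5% CO2; pin-transfer compounds (DMSO); incubate 18 h, 37 C; add One-Glo; 30 min RT; read luminescence.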

Nuclear receptor subfamily 1 group I member 3 (Homo sapiens), sequence (Q14994 whole entry, looked up): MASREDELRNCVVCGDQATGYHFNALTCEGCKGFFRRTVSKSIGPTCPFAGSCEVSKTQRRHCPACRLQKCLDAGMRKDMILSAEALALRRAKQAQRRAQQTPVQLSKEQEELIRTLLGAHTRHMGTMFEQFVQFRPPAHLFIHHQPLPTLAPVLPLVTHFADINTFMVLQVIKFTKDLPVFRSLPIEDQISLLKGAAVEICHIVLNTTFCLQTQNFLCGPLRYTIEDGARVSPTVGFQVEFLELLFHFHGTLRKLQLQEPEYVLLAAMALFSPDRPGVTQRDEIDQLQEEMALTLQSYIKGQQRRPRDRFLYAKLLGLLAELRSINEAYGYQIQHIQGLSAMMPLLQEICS
Thyrotropin receptor (Homo sapiens), sequence (P16473 whole entry, looked up): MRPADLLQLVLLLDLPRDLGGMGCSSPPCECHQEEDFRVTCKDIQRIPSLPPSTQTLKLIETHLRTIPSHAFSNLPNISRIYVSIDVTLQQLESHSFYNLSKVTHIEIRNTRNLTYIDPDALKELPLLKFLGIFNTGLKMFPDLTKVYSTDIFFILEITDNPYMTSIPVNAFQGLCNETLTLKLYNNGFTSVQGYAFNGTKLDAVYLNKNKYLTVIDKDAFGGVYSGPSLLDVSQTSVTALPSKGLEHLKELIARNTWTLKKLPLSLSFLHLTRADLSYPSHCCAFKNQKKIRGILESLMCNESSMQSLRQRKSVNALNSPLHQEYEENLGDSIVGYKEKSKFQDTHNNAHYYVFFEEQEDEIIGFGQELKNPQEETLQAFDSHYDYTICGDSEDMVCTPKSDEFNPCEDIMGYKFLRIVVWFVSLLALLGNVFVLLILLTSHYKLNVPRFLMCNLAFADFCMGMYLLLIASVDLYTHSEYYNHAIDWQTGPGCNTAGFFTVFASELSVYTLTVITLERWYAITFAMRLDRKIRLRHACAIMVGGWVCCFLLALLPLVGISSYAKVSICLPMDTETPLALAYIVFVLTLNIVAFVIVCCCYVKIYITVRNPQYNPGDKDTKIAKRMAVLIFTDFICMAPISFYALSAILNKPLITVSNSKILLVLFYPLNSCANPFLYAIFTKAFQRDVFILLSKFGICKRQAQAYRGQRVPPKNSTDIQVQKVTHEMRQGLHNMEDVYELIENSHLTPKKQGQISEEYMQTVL
Luciferin 4-monooxygenase (Photinus pyralis), sequence (P08659 whole entry, looked up): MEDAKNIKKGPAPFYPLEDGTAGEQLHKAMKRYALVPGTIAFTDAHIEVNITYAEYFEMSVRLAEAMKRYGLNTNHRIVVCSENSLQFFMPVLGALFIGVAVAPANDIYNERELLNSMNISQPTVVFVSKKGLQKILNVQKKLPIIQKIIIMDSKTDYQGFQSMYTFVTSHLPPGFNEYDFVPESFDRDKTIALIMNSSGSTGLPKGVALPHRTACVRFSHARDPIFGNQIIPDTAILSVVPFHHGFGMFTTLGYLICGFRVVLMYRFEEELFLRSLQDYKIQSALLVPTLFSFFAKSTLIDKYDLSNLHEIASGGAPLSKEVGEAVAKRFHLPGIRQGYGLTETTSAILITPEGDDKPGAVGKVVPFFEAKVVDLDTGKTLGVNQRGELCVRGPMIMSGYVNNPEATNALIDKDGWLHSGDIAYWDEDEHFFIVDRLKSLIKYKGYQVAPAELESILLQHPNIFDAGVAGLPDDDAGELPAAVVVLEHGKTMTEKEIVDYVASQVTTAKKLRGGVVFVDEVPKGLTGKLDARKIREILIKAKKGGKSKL

Structure (SMILES)	Potency [1]	Potency [2]	Potency [3]	Potency [4]	outcome [5]	Potency [6]	Potency [7]	Potency [8]	outcome [9]	outcome [10]	outcome [11]	outcome [12]	outcome [13]	outcome [14]	outcome [15]	outcome [16]	Potency [17]	Potency [18]	outcome [19]	outcome [20]
COc1ccc(OC)cc1	inactive	inactive	inactive	inactive	inactive	inactive	inactive	inactive	inactive	inactive	inactive	inactive	inactive	inactive	inactive	inactive	inactive	inactive	inactive	
CN(C)CCOC(=O)COc1ccc(Cl)cc1	inactive		inactive	inactive			inactive	inactive	inactive	inactive	inactive			inactive	inactive	inactive	inactive	inactive		inactive
CC(=O)OCCOC(C)=O	inactive		inactive	inactive	inactive	inactive	inactive			inactive	inactive	inactive	inactive	inactive			inactive	inactive		
CCCCOC(=O)c1ccc(N)cc1	inactive	inactive and 34.7 µM (active)	inactive	inactive	inactive	23.7 µM (active)				inactive	inactive			inactive			inactive	inactive	inactive	
CC(C)CC(=O)CC(C)CC(C)C (configuration not stated)	inactive		inactive	inactive	inactive	inactive	inactive	inactive	inactive	inactive	inactive		inactive	inactive	inactive	inactive	inactive	inactive and 17.4 µM (active)	inactive	
COc1ccc(C)cc1N	inactive	inactive	inactive	inactive	inactive		inactive			inactive	inactive	inactive	inactive	inactive			inactive	inactive	inactive	
C=C(C)CNCC	inactive	inactive	inactive	inactive	inactive		inactive	inactive	inactive	inactive	inactive		inactive	inactive	inactive	inactive	inactive	inactive	inactive	
C=Cc1ccc(C)cc1	inactive	inactive	inactive	inactive	inactive	inactive				inactive	inactive	inactive	inactive	inactive			inactive	inactive		
COC(=O)CCCC(=O)OC	inactive		inactive	inactive	inactive	inactive	inactive			inactive	inactive	inactive	inactive	inactive			inactive	inactive		
COc1cc(OC)c(C(=O)CCCN2CCCC2)c(OC)c1	inactive	inactive	inactive	inactive	inactive	inactive				inactive	inactive	inactive		inactive			inactive	inactive	inactive	
CC(CCl)OP(=O)(OC(C)CCl)OC(C)CCl (configuration not stated)	inactive	inactive	inactive	inactive	inactive		inactive	38.6 µM (active) and inactive	inactive	inactive	inactive	inactive	inactive	inactive	inactive	inactive	inactive	inactive	inactive	
CCNC(=S)NCC	inactive		inactive	inactive	inactive	inactive	inactive			inactive	inactive	inactive	inactive	inactive			inactive	inactive	inactive	
CC(=O)CCC=C(C)C	inactive	inactive	inactive	inactive			inactive	inactive	inactive	inactive	inactive	inactive	inactive	inactive	inactive	inactive	inactive	inactive	inactive	
CCOC(=O)n1ccn(C)c1=S	inactive	inactive	inactive	inactive			inactive			inactive	inactive	inactive	inactive	inactive			inactive	inactive		
NC(=S)NNC(N)=S	inactive	inactive	inactive	inactive			inactive			inactive	inactive	inactive	inactive	inactive			inactive	inactive	inactive	
O=S(=O)(O)c1ccc(N=Nc2c(O)ccc3cc(S(=O)(=O)O)ccc23)cc1	30.8 µM (active) and 54.5 µM (active)		54.7 µM (active) and 30.6 µM (active)	54.7 µM (active) and 27.3 µM (active)	inactive	inactive	48.6 µM (active)	27.4 µM (active) and inactive	inactive		inactive		inactive	inactive	inactive	inactive		inactive		
CCCCCCCCCCO	inactive	inactive	inactive	inactive			inactive			inactive	inactive	inactive	inactive	inactive			inactive	inactive		
CC(=O)c1ccc(O)cc1	inactive		inactive	inactive	inactive	inactive	inactive			inactive	inactive	inactive	inactive	inactive			inactive	inactive		
O=C(O)c1ccc(S(=O)(=O)N(Cl)Cl)cc1	inactive	inactive	inactive	inactive	inactive	inactive				inactive	inactive	inactive	inactive	inactive			inactive	49.3 µM (active) and inactive		
Cc1ccc([N+](=O)[O-])cc1S(=O)(=O)O	inactive	inactive	inactive	inactive			inactive	inactive	inactive	inactive	inactive		inactive	inactive	inactive	inactive	inactive	inactive	inactive	
